Laboratory results reported in the supplement of paper PMC12340860.
± gives the standard deviation of the averaged measurements.

These compounds were tested on Caenorhabditis elegans infected with Nematocida parisii (assay: progeny production of N. parisii-infected C. elegans relative to uninfected control; higher = stronger inhibition of microsporidia infection (rescue of reproduction)). Conditions: 60 µM; incubation time 5 days; spore dose (spores/uL): 18000.
Protocol: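 C. elegans N2 L1 larvae (100 per well, 96-well plate, K-medium with 5x E. coli OP50, 1% DMSO) were infected with Nematocida parisii spores (18,000 spores/uL) that had been pre-incubated for 1 h with each BU-CMD library compound at 60 uM. Plates were incubated 5 days at 21 C with shaking. Progeny were stained with rose bengal, scanned on a flatbed scanner and counted with WorMachine. Progeny number is expressed as % of uninfected DMSO controls on the same plate; three biological replicates per compound; hits were compounds with at least 60% progeny production.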

Compound	progeny production [%]
CONC(=O)[C@H]1[C@@H](O)[C@@]2(O)c3c(OC)cc(OC)cc3O[C@@]2(c2ccc(OC)cc2)[C@@H]1c1ccccc1	13.2 ± 4.2
COC(=O)[C@@H]1[C@@H](c2ccccc2)[C@]2(c3ccc(OC)cc3)Oc3cc(OC)cc(OC)c3[C@@]23N=C(C2CC2)N[C@@]13O	8.05 ± 3.6
COC(=O)[C@@H]1[C@@H](c2ccccc2)[C@]2(c3ccc(OC)cc3)Oc3cc(OC)cc(OC)c3[C@@]23N=C(C)N[C@@]13O	14.3 ± 4
